Compound activity from PubChem BioAssay.
KLK7 zymogen act – activators of human kallikrein-7 zymogen; purified proKLK7, EDANS-DABCYL substrate fluorescence; 100% is mature enzyme control, 0% vehicle; activation, % at 7 µM; 370,000 tested, 0.9% active;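 active = activation above the mean of all tested compounds plus 3 SD, computed per campaign excluding outliers beyond control limits, cut at about 13% in these data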
NR3A LBD binder – modulates the human NR3A ligand-binding domain | Tm shift relative to glycine control, % at 25 µM | AID 1259313 | NR3A LBD differential scanning fluorimetry, Tm shift; 0% = protein alone, 100% = glycine-bound protein | 340,000 tested, 2.5% active;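 active = melting temperature shift of at least 10% of the positive control shift, at one fixed dose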
ADAM10 inh – inhibits human ADAM10 | 370,000 tested, 0.62% active | AID 720582 | recombinant ADAM10, EDANS/DABCYL FRET peptide cleavage, 3 h | inhibition, % at 7 µM | O14672;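 active = inhibition above a per-campaign cutoff equal to the mean of compounds falling between control-based bounds plus 3 SD, cut at about 20% in these data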
FAS-TE inh – blocks the thioesterase domain of human fatty acid synthase; P49327; recombinant FAS-TE, OMFH fluorogenic substrate, fluorescence endpoint; inhibition, % at 15 µM; 360,000 tested, 0.67% active; AID 602261;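 active = compounds whose normalised, plate-corrected inhibition of enzyme fluorescence in the single-dose primary screen is 50% or more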
Target sequence (P49327 whole entry, looked up, the tested form may be a part): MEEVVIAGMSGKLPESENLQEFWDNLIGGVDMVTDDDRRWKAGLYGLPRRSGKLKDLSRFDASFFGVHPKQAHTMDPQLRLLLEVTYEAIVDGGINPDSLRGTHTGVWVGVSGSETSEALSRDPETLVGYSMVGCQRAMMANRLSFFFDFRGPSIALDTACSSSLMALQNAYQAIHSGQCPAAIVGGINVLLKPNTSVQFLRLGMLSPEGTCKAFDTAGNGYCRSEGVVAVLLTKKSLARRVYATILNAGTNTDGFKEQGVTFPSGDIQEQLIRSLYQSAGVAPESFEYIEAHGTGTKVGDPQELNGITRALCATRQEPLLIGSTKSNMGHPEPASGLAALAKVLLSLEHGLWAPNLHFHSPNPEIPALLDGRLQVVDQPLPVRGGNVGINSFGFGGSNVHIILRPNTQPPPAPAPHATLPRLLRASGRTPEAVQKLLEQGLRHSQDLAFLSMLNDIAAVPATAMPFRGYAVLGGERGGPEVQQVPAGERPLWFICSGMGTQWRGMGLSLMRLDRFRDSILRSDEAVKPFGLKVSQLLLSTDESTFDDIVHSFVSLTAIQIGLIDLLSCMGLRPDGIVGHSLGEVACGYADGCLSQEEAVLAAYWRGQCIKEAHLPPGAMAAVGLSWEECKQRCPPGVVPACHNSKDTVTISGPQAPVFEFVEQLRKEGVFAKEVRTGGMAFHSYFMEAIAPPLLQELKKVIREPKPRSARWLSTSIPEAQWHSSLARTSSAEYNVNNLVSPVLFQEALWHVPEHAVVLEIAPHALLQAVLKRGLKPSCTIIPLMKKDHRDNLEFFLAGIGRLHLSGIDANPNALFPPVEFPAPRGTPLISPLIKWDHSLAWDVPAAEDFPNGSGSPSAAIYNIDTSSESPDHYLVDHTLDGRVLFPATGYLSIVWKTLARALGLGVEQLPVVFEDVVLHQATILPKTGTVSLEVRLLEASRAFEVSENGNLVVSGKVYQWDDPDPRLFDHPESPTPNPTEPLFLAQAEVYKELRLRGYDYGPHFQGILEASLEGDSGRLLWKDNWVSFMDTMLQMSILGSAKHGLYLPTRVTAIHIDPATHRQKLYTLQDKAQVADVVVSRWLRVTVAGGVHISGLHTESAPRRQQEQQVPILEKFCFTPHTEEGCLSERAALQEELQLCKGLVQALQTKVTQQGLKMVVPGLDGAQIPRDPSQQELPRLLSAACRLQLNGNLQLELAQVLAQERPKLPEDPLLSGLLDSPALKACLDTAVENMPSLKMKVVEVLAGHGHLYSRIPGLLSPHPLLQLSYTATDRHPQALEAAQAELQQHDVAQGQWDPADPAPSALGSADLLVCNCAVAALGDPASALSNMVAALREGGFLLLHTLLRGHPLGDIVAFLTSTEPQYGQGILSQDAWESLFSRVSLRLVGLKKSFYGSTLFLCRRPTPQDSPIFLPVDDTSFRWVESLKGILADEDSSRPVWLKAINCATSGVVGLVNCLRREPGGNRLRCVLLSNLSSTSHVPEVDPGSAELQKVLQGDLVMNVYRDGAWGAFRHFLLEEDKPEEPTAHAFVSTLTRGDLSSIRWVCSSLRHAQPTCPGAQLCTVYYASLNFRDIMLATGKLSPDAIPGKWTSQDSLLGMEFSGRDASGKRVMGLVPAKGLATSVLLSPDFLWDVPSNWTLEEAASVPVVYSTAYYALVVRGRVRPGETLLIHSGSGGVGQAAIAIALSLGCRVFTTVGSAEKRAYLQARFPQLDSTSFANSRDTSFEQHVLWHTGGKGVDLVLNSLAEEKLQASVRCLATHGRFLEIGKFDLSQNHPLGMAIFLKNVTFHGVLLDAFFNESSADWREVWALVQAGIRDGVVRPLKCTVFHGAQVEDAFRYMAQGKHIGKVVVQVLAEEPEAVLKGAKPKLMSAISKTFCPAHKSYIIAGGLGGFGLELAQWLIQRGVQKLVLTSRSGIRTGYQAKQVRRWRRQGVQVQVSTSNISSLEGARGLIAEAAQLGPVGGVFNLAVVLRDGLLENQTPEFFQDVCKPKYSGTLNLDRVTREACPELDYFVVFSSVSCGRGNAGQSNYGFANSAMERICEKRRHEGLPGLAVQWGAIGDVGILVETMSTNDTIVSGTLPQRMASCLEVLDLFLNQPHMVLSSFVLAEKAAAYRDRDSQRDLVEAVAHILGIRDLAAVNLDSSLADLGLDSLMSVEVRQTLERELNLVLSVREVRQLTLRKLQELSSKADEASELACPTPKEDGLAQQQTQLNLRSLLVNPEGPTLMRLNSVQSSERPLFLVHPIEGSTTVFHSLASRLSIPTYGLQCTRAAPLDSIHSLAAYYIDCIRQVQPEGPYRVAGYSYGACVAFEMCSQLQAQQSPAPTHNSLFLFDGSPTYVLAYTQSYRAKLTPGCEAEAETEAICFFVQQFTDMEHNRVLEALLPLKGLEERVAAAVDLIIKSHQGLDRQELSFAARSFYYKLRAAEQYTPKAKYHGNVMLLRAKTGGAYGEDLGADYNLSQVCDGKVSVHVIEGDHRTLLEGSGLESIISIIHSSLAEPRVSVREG
ADAM17 inh – inhibitors of human ADAM17; AID 720648; 370,000 tested, 0.83% active; recombinant ADAM17, EDANS/DABCYL FRET peptide cleavage; inhibition, % at 6.95 µM; P78536;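 active = inhibition above the mean of compounds lying between control limits plus 3 SD, set per campaign, cut at about 8.5% in these data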
proKLK7 act conf – confirmation of human kallikrein-7 zymogen activators | purified proKLK7, EDANS-DABCYL substrate fluorescence; scaled: vehicle 0, mature enzyme 100 | activation, % at 7 µM | 3,200 tested, 68% active | shares compounds with KLK7 zymogen act;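 active = activation, as change over the incubation, above the mean of all tested compounds plus 3 SD, cut at about 13% in these data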
EDANS interfere – optically interferes with EDANS-DABCYL signal, flagging KLK7 hits | shares compounds with KLK7 zymogen act | EDANS-DABCYL substrate fluorescence interference, no enzyme, 4 h; solvent 0%, active enzyme control 100% | 3,200 tested, 80% active | activation, % at 7 µM;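 active = activation above the all-compound mean plus 3 SD, ignoring values outside control-based bounds, cut at about 4.8% in these data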;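 note: value is the 4 h activation minus the activation read at time zero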
K7 EDANS ctr – counter-screen for kallikrein-7 activators: EDANS-DABCYL interference, dose response; shares compounds with KLK7 zymogen act; EDANS-DABCYL peptide fluorescence interference, no enzyme; EC50, µM; 250 tested, 20% active;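 active = compounds that raise the fluorescence signal in this interference counterscreen, with EC50 at or below 10 µM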;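 note: intact quenched peptide substrate alone read at 355 nm excitation and 520 nm emission; signal is fluorescence gain from T0 to T4 after four hours at room temperature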
Large screens that a line does not name were inactive (follow-up assays come after a bar, where shown). Hits are enriched below; roughly 4.6% of the tested compounds scored in any of these assays.

COc1cc2c(cc1OC)CN(CC(=O)Nc1ccc(C#N)cc1)CC2	KLK7 zymogen act 17 | proKLK7 act conf inactive | EDANS interfere inactive
Cc1ccc2cc(CN(CC3CCCO3)C(=S)NCc3ccco3)c(=O)[nH]c2c1 (stereo unspecified)	none
COC(=O)C1=C(C(=O)OC)C2CCCC1C1N=NN(c3ccccc3)C21 (stereo unspecified)	none (no result: NR3A LBD binder, FAS-TE inh)
CCN(CC)c1ccc(C=NNC(=O)c2cc(-c3ccc(C)c(C)c3)n[nH]2)c(O)c1	none (no result: NR3A LBD binder, FAS-TE inh)
O=C(NNC(=S)NC(=O)c1ccccc1Cl)c1cccc([N+](=O)[O-])c1	none
c1ccc(-c2nc3nc4ccccc4nc3n2CC2CCCO2)cc1 (stereo unspecified)	KLK7 zymogen act 17.6 | proKLK7 act conf inactive | EDANS interfere 7.8
CN(C)S(=O)(=O)c1ccc(-c2cn3ccccc3n2)cc1	KLK7 zymogen act 29.6 | proKLK7 act conf 22.4 | EDANS interfere 30.6
C=CCn1c(=N)c(C(=O)NCCCOC)cc2c(=O)n3cc(C)ccc3nc21	KLK7 zymogen act 143.3 | proKLK7 act conf 58.4 | EDANS interfere 61.5
COc1ccc2c(c1)c1ncn(CC3CCCO3)c(=O)c1n2C (stereo unspecified)	KLK7 zymogen act 13 | proKLK7 act conf inactive | EDANS interfere inactive
S=C(Nc1ccccc1)Nc1ccc(Br)cc1	none
Nc1ncc(-c2ccccc2)n1CC1CCCO1 (stereo unspecified)	none
COCCNC(=O)CSc1nc(-c2ccc(OC)c(OC)c2)cc(C(F)(F)F)n1	none
COc1nc(-c2ccccc2)c2cc(C)ccc2n1	KLK7 zymogen act 13 | proKLK7 act conf inactive | EDANS interfere inactive
Cc1onc(-c2ccccc2)c1C(=O)Nc1sc2c(c1C#N)CCC2	none
O=c1nc(-c2ccccc2Cl)c2cc(F)ccc2[nH]1	KLK7 zymogen act 19 | proKLK7 act conf 31 | EDANS interfere 26 | K7 EDANS ctr inactive
COC(=O)[C@]12C[C@H](CC(=O)NCCCN3CCCC3=O)C(=O)N(CCC3=CCCCC3)C1=C[C@H](C(C)C)O[C@@H]2C1CC1	none (no result: NR3A LBD binder, FAS-TE inh)
COc1cc(-c2c(C(=O)c3ccccc3)[nH]c(N)c2C(N)=O)ccc1O	none (no result: KLK7 zymogen act, NR3A LBD binder, FAS-TE inh)
CC1CCCCN1Cc1c(O)ccc2c(=O)c(-c3ccccc3)coc12 (stereo unspecified)	KLK7 zymogen act 34 | proKLK7 act conf 71 | EDANS interfere 69
CCOC(=O)N1CCN(c2ccc(N3C(=O)CCCC3=O)cc2[N+](=O)[O-])CC1	none
COCCCNC(=O)C[C@H]1C[C@@]2(C(=O)OC)C(=C[C@H](COCc3ccccc3)O[C@@H]2C)N(Cc2ccc(Cl)cc2Cl)C1=O	none (no result: NR3A LBD binder, FAS-TE inh)
COc1cccc(CN2C(=O)c3cccc(N)c3C2=O)c1	KLK7 zymogen act 15 | proKLK7 act conf 76 | EDANS interfere 79
O=C(C1CCCN(S(=O)(=O)c2ccc(Br)s2)C1)N1CCN(Cc2ccccc2)CC1 (stereo unspecified)	none (no result: NR3A LBD binder, FAS-TE inh)
Cc1oc2c(CN3CCCCC3)c(O)ccc2c(=O)c1-c1ccc(Br)cc1	KLK7 zymogen act 25 | proKLK7 act conf 21 | EDANS interfere 17 | K7 EDANS ctr inactive
COc1cc2c3nnc(-c4ccccc4)c-3cn(Cc3ccc(F)cc3)c2cc1OC	KLK7 zymogen act 28 | proKLK7 act conf inactive | EDANS interfere inactive
CCN(CC)C(=O)CC[C@H]1CC[C@]2(CCCN(Cc3cccnc3)C2)O1	none (no result: NR3A LBD binder, FAS-TE inh)
Cc1cc(C)c2cc(C#N)c(NCCCNC(=O)CCC(=O)O)nc2c1	KLK7 zymogen act 15 | proKLK7 act conf 20 | EDANS interfere 22
Cc1nc2cc(-c3ccccc3)nn2c(C)c1CCC(=O)NCc1ccco1	none
CC1CCCN(CCCNC(=O)c2cc3c(s2)-c2ccccc2OC3)C1 (stereo unspecified)	KLK7 zymogen act 43 | proKLK7 act conf 63 | EDANS interfere 78
OCc1ccccc1-c1nc(NCC2CC2)nc2ccsc12	KLK7 zymogen act 14.6 (no result: NR3A LBD binder) | proKLK7 act conf inactive | EDANS interfere 6.9
CC(C)=CCC/C(C)=C/CN1CC(=O)N2[C@H](C[C@@]3(n4ccc5ccccc54)c4ccccc4N(S(=O)(=O)c4ccccc4)[C@@H]23)C1=O	none (no result: NR3A LBD binder, FAS-TE inh)
CCCCN1CCN(C(=O)C2CCCN(C(=O)c3ccc4c(c3)NC(=O)CS4)C2)CC1 (stereo unspecified)	none (no result: NR3A LBD binder, FAS-TE inh)
COc1ccc(OC(=O)c2cccc([N+](=O)[O-])c2)c(C(=O)/C=C/c2cccs2)c1	KLK7 zymogen act 25 | proKLK7 act conf 20 | EDANS interfere 15 | K7 EDANS ctr inactive
O=C(NCc1ccccc1)[C@H]1CCCN1C(=O)[C@H]1CCCN1C(=O)N1CCCCC1	none (no result: NR3A LBD binder, FAS-TE inh)
CCn1cc(CNC(=O)CSc2nc(-c3ccc(OC)c(OC)c3)cc(C(F)(F)F)n2)c(C)n1	KLK7 zymogen act 21 | proKLK7 act conf inactive | EDANS interfere 8.2
CC[C@@H](NS(=O)(=O)c1ccc(C)cc1)C(=O)Oc1ccc2c3c(c(=O)oc2c1)CCC3	KLK7 zymogen act 240.8 | proKLK7 act conf 534.3 | EDANS interfere 472.8
COC(=O)c1c(NC(=O)c2ccc(N(C)S(=O)(=O)c3ccc(C)cc3)cc2)sc2c1CCCC2	none
CC(OC(=O)c1ccccn1)C(=O)Nc1ccc2c(c1)OCCO2 (stereo unspecified)	none
Cc1ccc(Cn2cc(CN3[C@H](Cc4ccccc4)COc4cc(Br)ccc4S3(=O)=O)nn2)cc1	none (no result: NR3A LBD binder, FAS-TE inh)
CCOC(=O)c1cc2c(=O)n3cccc(C)c3nc2n(CC(C)C)c1=NC(=O)c1ccco1	KLK7 zymogen act 74.1 | proKLK7 act conf inactive | EDANS interfere 5.7
O=C(NCCN1CCOCC1)c1ccc2c(c1)N(Cc1ccccc1)CCS2	KLK7 zymogen act 21 | proKLK7 act conf inactive | EDANS interfere inactive
c1coc(-c2nc3nc4ccccc4nc3n2CC2CCCO2)c1 (stereo unspecified)	KLK7 zymogen act 21.6 | proKLK7 act conf inactive | EDANS interfere 13.3
Cc1cc2cc3c(=O)[nH]c(=O)nc-3n(CC(O)C(O)C(O)CO)c2cc1C (stereo unspecified)	KLK7 zymogen act 48 | proKLK7 act conf 61 | EDANS interfere 71
COc1ccc(-c2cc(C(=O)OCC(=O)NC(C)C)c3ccccc3n2)cc1	KLK7 zymogen act 21.4 | proKLK7 act conf 33.4 | EDANS interfere 39.7
CCCCCc1ccc(-c2n[nH]c(=O)c3ccccc23)cc1	none (no result: NR3A LBD binder, FAS-TE inh)
CCN(CC)C(=O)COC(=O)c1cc(-c2ccco2)nc2ccccc12	KLK7 zymogen act 74.1 | proKLK7 act conf 20.3 | EDANS interfere 17.2 | K7 EDANS ctr inactive
O=C1NCCN1CCN1C(=O)c2ccccc2NC1c1ccccc1 (stereo unspecified)	KLK7 zymogen act 20 | proKLK7 act conf 30 | EDANS interfere 33
COc1ccc(-c2ccnc3ncnn23)cc1	KLK7 zymogen act 32.7 | proKLK7 act conf 26.6 | EDANS interfere 34.7
